Source: PubChem BioAssay
The list is not random: actives were taken first. Their share in the collection is about 3.5%.
BoNT-F LC inh = blocks Botulinum neurotoxin F light chain protease | Multiplex microsphere protease cleavage assay, flow cytometry | inhibition, % at 10 µM | 0.22% of 360,000 active | AID 588497; in the data active = inhibition above about 35%, passing the limit was not always enough; inconclusive = no clear call, values can overlap the other calls
Bead autofluor = compound fluorescence in toxin protease inhibitor counterscreen. 3.1% of 360,000 active. compound autofluorescence counterscreen, microsphere flow cytometry; active compounds read high. fluorescence intensity (no concentration beside the values); in the data active = fluorescence intensity above about 16000; inconclusive = no clear call, values can overlap the other calls
BJeLR viability = kills HRASV12-expressing BJeLR cells. inhibition, % (concentration not given with the values). AID 1554. 0.17% of 300,000 active. BJeLR (HRASV12) viability, CellTiter-Glo ATP luminescence, 48 h; in the data active = inhibition above about 50%; inconclusive = no clear call, values can overlap the other calls
Anthrax LF prot = blocks Bacillus anthracis lethal factor protease; inhibition, % at 10 µM; multiplex microsphere protease cleavage assay, LF; 0.12% of 360,000 active; P15917
Target sequence (P15917 whole entry, looked up): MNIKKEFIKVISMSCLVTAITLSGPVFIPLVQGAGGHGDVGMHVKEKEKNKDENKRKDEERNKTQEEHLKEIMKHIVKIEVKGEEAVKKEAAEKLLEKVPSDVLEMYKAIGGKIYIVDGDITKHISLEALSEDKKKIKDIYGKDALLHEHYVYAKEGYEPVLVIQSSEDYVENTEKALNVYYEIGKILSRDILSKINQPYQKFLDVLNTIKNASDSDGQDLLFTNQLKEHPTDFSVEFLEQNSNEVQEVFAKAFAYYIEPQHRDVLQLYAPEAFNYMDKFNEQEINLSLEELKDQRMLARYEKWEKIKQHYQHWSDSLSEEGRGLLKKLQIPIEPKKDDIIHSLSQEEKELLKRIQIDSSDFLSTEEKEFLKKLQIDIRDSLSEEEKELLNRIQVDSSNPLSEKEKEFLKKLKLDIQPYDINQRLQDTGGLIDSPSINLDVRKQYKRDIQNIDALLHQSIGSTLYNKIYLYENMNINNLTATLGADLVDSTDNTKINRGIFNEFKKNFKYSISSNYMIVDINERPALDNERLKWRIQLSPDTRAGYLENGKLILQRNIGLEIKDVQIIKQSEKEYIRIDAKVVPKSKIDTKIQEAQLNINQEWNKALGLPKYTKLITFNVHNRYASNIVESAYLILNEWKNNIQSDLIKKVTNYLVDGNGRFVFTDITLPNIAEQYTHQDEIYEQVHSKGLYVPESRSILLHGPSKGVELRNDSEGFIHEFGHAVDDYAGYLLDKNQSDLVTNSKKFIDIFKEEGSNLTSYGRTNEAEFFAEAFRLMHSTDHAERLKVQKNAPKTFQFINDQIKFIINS
BoNT A protease = inhibitors of Botulinum neurotoxin A light chain protease | multiplex microsphere protease substrate cleavage, flow cytometry | inhibition, % at 10 µM | 0.17% of 360,000 active
A number is an active result. Cut-off read from the data, not from the text of the source, unless noted: active = inhibition above about 30%; inconclusive = no clear call, values can overlap the other calls; inactive = below that.

Screening Cc1cc(C(=O)CN2C(=O)NC(Cc3c[nH]c4ccccc34)C2=O)c(C)n1C (stereo not drawn) returned BoNT-F LC inh inactive, Bead autofluor 23788, BJeLR viability inactive, Anthrax LF prot inactive and BoNT A protease inactive.
Screening O=C(CCCN1C(=O)c2ccccc2C1=O)NCc1cccnc1 returned BoNT-F LC inh inactive, Bead autofluor 22861, BJeLR viability inactive, Anthrax LF prot inactive and BoNT A protease inactive.
For CCc1nc2c(OCc3ccc(Cl)cc3Cl)cccn2c1N(C)C(=O)CC(C)C the results were BoNT-F LC inh inactive, Bead autofluor inactive, Anthrax LF prot inactive and BoNT A protease inactive.
`COc1ccccc1-[n+]1c(C)cc(/C=C2\Sc3ccccc3N2C)cc1C` gave BoNT-F LC inh inactive, Bead autofluor inactive, BJeLR viability 73, Anthrax LF prot 40 and BoNT A protease 88.
`CN(C)S(=O)(=O)N1CCN(S(=O)(=O)N(C)C)CC1` gave BoNT-F LC inh inactive, Bead autofluor inactive, BJeLR viability inactive, Anthrax LF prot inactive and BoNT A protease inactive.
Screening O=C(NC(=S)Nc1ccccc1Cl)c1csnn1 returned BoNT-F LC inh inactive, Bead autofluor inactive, BJeLR viability inactive, Anthrax LF prot inactive and BoNT A protease inconclusive.
`COc1ccc(/C=C2/CCC(CN3CCOCC3)C2=O)cc1` (stereo not drawn) gave BoNT-F LC inh inactive, Bead autofluor inactive, Anthrax LF prot inactive and BoNT A protease inactive.
Nc1c(-c2ccccc2)cnn1-c1cccc([N+](=O)[O-])c1 was read as BoNT-F LC inh inactive, Bead autofluor 17591, BJeLR viability inactive, Anthrax LF prot inactive and BoNT A protease inactive.
Screening O=C(Oc1ccccc1C(=O)N1CCOCC1)c1ccc(F)cc1 returned BoNT-F LC inh inconclusive, Bead autofluor inactive, BJeLR viability inactive, Anthrax LF prot inactive and BoNT A protease inactive.
For CCn1nc(NS(=O)(=O)c2ccccc2)c2cc3cccc(C)c3nc21 the results were BoNT-F LC inh inactive, Bead autofluor 19546, BJeLR viability inactive, Anthrax LF prot inactive and BoNT A protease inconclusive.
For CS(=O)(=O)N(CC(=O)Nc1ccc2c(c1)OCCO2)Cc1ccccc1 the results were BoNT-F LC inh inactive, Bead autofluor 21816, BJeLR viability inactive, Anthrax LF prot inactive and BoNT A protease inactive.
For COc1ccc(-n2c(CNc3ccc(C)cc3)nnc2SCC(=O)Nc2nc(-c3ccccc3)cs2)cc1 the results were BoNT-F LC inh inactive, Bead autofluor 24302, BJeLR viability inactive, Anthrax LF prot inactive and BoNT A protease inconclusive.
Screening Cc1ccc2c(c1)CCCN2C(=O)c1c(C)noc1C returned BoNT-F LC inh inactive, Bead autofluor 22666, BJeLR viability inactive, Anthrax LF prot inactive and BoNT A protease inactive.
For COc1ccc(C(=O)N(CC2CCCO2)C(C(=O)NCCC(C)C)c2ccc(C)cc2)cc1OC (stereo not drawn) the results were BoNT-F LC inh inactive, Bead autofluor inactive, BJeLR viability inactive, Anthrax LF prot inactive and BoNT A protease inactive.
For CCCCn1nnnc1C1(C)CCC(=O)N1Cc1ccc(C)cc1 (stereo not drawn) the results were BoNT-F LC inh inactive, Bead autofluor inactive, Anthrax LF prot inactive and BoNT A protease inactive.
`O=C(N1CCCCC1)N1CCN(C(c2ccccc2)c2ccccc2)CC1` gave BoNT-F LC inh inactive, Bead autofluor inactive, BJeLR viability inactive, Anthrax LF prot inactive and BoNT A protease inactive.
For CC(C)CC(N)c1csc(Nc2ccc(C(F)(F)F)cn2)n1 (stereo not drawn) the results were BoNT-F LC inh inactive, Bead autofluor inactive, Anthrax LF prot inactive and BoNT A protease inactive.
For CCOC(=O)CSc1n[nH]c(-c2ccco2)n1 the results were BoNT-F LC inh inactive, Bead autofluor inactive, BJeLR viability inactive, Anthrax LF prot inactive and BoNT A protease inactive.
`O=C(CCNS(=O)(=O)c1ccc(Br)cc1)NCc1ccc2c(c1)OCO2` gave BoNT-F LC inh inactive, Bead autofluor 24584, BJeLR viability inactive, Anthrax LF prot inactive and BoNT A protease inactive.
`CN1CCCC(C)(C(=O)Nc2ccc(-n3cccc3)cc2)C1` (stereo not drawn) gave BoNT-F LC inh inactive, Bead autofluor inactive, Anthrax LF prot inactive and BoNT A protease inactive.
For CC(=O)Oc1ccc(Cn2c(C)c(C(=O)NC3CC3)sc2=O)cc1 the results were BoNT-F LC inh inactive, Bead autofluor inactive, Anthrax LF prot inactive and BoNT A protease inactive.
Screening Cc1ccc(C(=O)C[n+]2cc(-c3ccc(C)cc3)n3c2CCCCC3)cc1 returned BoNT-F LC inh inactive, Bead autofluor 22561, BJeLR viability inactive, Anthrax LF prot inactive and BoNT A protease inactive.
Screening CCN(CCCn1c(SCC#N)nc2ccccc2c1=O)c1ccccc1 returned BoNT-F LC inh inactive, Bead autofluor 19328, BJeLR viability inactive, Anthrax LF prot inactive and BoNT A protease inactive.
Cc1n[nH]c(C)c1N1C(=O)c2cccc3c(N4CCCCCC4)ccc(c23)C1=O was read as BoNT-F LC inh inactive, Bead autofluor 20898, BJeLR viability inactive, Anthrax LF prot inactive and BoNT A protease inactive.
For COc1ccc(-c2csc(C(C)(O)c3ccc(F)c(F)c3)n2)cc1 (stereo not drawn) the results were BoNT-F LC inh inactive, Bead autofluor inactive, Anthrax LF prot inactive and BoNT A protease inactive.
CN(C)C(=O)CSc1nnc(CCN)o1 was read as BoNT-F LC inh inactive, Bead autofluor 22720, BJeLR viability inactive, Anthrax LF prot inactive and BoNT A protease inactive.
Screening Cc1ccccc1C(=O)NNc1ccc([N+](=O)[O-])cc1 returned BoNT-F LC inh inactive, Bead autofluor 19390, BJeLR viability inactive, Anthrax LF prot inactive and BoNT A protease inconclusive.
O=C(O)/C=C/C(=O)NNC(=O)c1ccccc1Br was read as BoNT-F LC inh inactive, Bead autofluor 20690, BJeLR viability inactive, Anthrax LF prot inactive and BoNT A protease inactive.
Cc1ccc2ncc(S(=O)(=O)c3ccccc3)c(N3CCCCC3C)c2c1 (stereo not drawn) was read as BoNT-F LC inh inactive, Bead autofluor inactive, BJeLR viability inactive, Anthrax LF prot inactive and BoNT A protease inactive.
For COc1cc(OC)cc(C2=Cc3ccccc3C(CC(C)=O)N2c2ccc(C#CCCO)cc2)c1 (stereo not drawn) the results were BoNT-F LC inh inactive, Bead autofluor inactive, Anthrax LF prot inactive and BoNT A protease inactive.
For CCN(CC(=O)Nc1ccc(NC(C)=O)cc1)C(=O)CCCOc1ccc(C(C)(C)C)cc1 the results were BoNT-F LC inh inactive, Bead autofluor inconclusive, BJeLR viability inactive, Anthrax LF prot inactive and BoNT A protease inactive.
`CCc1cccc(OCCCN2C(=O)NC(C)(C)C2=O)c1` gave BoNT-F LC inh inactive, Bead autofluor 22570, BJeLR viability inactive, Anthrax LF prot inactive and BoNT A protease inactive.
`O=S(=O)(c1ccc2oc3ccccc3c2c1)N1CCCC1` gave BoNT-F LC inh inactive, Bead autofluor inactive, BJeLR viability inactive, Anthrax LF prot inactive and BoNT A protease inactive.
For O=C(O)[C@H]1CCCC[C@H]1C(=O)NCCNC(=O)[C@@H]1CCCC[C@@H]1C(=O)O the results were BoNT-F LC inh inactive, Bead autofluor 23932, BJeLR viability inactive, Anthrax LF prot inactive and BoNT A protease inconclusive.
Screening CCOC(=O)N1CCN(c2c(NCCc3ccc(OCC)c(OCC)c3)c(=O)c2=O)CC1 returned BoNT-F LC inh inactive, Bead autofluor 24406, BJeLR viability inactive, Anthrax LF prot inactive and BoNT A protease inactive.
